# Experiments:
# [1] = biological target: T1, Serine/threonine-protein kinase TBK1 (Homo sapiens) (UniProt Q9UHD2); settings: at 1 µM
# T1 sequence (whole entry): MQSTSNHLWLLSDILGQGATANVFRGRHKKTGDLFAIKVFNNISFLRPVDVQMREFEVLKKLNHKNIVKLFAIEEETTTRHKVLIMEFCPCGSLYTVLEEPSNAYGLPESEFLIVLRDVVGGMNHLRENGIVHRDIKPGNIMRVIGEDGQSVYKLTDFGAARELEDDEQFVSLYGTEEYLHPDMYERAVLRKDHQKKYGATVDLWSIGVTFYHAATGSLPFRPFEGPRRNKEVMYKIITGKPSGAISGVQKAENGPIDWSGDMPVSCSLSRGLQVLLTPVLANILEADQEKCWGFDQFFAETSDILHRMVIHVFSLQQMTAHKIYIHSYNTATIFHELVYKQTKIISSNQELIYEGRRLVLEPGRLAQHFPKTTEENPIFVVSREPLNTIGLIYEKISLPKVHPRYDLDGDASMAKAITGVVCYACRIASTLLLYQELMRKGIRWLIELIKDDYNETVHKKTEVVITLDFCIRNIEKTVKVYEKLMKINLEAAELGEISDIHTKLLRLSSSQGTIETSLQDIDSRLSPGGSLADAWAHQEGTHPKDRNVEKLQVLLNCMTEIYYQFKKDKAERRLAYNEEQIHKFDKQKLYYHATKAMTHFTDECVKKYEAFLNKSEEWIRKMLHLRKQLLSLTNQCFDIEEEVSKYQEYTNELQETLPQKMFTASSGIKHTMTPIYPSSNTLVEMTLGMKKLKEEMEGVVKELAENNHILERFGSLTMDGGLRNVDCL
# [2] = biological target: T1, Serine/threonine-protein kinase TBK1 (Homo sapiens); settings: at 10 µM
# [3] = biological target: T2, TGF-beta receptor type-1 (Homo sapiens) (UniProt P36897); settings: at 1 µM
# T2 sequence (whole entry): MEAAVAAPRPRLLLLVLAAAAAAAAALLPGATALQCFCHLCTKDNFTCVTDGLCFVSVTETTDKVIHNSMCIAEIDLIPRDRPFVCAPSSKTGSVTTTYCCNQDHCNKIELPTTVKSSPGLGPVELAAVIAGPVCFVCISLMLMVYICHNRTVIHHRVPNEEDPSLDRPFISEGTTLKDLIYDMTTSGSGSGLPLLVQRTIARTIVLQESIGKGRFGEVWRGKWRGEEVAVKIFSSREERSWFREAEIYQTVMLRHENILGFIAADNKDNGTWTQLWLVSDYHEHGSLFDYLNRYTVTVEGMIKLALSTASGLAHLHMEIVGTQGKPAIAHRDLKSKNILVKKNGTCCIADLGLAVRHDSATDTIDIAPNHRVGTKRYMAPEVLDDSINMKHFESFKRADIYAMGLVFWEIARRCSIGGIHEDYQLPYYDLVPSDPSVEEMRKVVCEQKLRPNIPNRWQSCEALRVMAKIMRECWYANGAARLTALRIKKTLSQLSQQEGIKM
# [4] = biological target: T2, TGF-beta receptor type-1 (Homo sapiens); settings: at 10 µM
# [5] = biological target: Insulin-like growth factor 1 receptor (Homo sapiens) (UniProt P08069); settings: at 1 µM
# [6] = biological target: Insulin-like growth factor 1 receptor (Homo sapiens) (UniProt P08069); settings: at 10 µM
# [7] = biological target: T3, Inhibitor of nuclear factor kappa-B kinase subunit alpha (Homo sapiens) (UniProt O15111); settings: at 1 µM
# T3 sequence (whole entry): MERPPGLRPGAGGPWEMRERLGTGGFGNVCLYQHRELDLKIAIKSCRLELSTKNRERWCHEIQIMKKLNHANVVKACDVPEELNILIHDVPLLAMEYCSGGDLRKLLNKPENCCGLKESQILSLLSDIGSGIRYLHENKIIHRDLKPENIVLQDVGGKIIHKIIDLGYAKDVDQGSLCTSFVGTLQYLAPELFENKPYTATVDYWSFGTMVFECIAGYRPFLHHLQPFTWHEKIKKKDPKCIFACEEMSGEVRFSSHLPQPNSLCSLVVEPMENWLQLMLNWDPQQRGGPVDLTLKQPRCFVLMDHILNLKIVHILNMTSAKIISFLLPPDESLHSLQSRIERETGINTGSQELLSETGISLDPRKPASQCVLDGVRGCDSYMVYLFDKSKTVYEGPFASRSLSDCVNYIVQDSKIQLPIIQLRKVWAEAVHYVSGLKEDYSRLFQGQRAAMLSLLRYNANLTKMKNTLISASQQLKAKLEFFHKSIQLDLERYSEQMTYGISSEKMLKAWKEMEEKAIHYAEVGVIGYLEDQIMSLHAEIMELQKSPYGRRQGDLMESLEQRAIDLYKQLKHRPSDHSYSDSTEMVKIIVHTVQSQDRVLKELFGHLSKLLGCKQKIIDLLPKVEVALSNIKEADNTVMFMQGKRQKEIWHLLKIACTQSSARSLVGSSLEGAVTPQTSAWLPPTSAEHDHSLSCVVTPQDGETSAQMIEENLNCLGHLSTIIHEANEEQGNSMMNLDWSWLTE
# [8] = biological target: T3, Inhibitor of nuclear factor kappa-B kinase subunit alpha (Homo sapiens); settings: at 10 µM
# [9] = biological target: T4, Inhibitor of nuclear factor kappa-B kinase subunit beta (Homo sapiens) (UniProt O14920); settings: at 10 µM
# T4 sequence (whole entry): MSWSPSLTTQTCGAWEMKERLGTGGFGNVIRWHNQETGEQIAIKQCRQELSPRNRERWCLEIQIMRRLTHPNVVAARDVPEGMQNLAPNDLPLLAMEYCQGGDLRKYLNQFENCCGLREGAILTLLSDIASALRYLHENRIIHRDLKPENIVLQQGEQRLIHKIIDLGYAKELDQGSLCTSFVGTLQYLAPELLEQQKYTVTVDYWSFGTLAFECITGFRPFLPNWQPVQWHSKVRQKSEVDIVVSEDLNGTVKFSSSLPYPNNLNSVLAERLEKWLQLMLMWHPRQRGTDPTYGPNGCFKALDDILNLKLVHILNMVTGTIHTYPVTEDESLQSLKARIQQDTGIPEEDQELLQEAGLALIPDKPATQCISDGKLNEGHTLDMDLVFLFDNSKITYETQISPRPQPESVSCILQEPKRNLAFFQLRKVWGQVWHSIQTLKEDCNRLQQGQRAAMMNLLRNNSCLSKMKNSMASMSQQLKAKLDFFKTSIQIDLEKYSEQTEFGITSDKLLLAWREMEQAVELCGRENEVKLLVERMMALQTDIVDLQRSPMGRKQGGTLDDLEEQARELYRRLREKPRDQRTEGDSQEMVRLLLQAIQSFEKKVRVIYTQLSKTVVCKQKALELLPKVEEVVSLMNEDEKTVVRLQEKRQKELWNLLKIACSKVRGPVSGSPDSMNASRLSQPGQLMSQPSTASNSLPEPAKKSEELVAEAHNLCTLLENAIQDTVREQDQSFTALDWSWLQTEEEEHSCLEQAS
# [10] = biological target: Insulin receptor (Homo sapiens) (UniProt P06213); settings: at 1 µM
# Chain of Insulin receptor (Homo sapiens) (P06213 28-758 limits assumed): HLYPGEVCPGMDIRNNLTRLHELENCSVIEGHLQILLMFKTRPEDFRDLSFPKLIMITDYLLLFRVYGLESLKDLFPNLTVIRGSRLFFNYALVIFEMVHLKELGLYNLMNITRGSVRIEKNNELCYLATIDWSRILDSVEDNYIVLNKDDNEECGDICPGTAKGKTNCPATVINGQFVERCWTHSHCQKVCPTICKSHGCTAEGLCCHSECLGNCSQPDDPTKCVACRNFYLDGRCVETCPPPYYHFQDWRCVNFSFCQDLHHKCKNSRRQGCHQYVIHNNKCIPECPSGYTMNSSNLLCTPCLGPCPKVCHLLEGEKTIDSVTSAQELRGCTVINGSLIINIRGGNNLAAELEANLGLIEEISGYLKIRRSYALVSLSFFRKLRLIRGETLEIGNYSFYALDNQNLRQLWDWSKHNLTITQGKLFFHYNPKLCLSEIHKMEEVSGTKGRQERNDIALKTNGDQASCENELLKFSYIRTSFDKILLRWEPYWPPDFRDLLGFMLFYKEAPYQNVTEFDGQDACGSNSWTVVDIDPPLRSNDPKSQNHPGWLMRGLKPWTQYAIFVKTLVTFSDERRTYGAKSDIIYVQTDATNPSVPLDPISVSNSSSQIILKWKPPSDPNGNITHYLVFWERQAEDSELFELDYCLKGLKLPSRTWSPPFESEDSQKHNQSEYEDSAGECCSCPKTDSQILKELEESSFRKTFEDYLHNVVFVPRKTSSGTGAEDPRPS
# Chain of Insulin receptor (Homo sapiens) (P06213 763-1382 limits assumed): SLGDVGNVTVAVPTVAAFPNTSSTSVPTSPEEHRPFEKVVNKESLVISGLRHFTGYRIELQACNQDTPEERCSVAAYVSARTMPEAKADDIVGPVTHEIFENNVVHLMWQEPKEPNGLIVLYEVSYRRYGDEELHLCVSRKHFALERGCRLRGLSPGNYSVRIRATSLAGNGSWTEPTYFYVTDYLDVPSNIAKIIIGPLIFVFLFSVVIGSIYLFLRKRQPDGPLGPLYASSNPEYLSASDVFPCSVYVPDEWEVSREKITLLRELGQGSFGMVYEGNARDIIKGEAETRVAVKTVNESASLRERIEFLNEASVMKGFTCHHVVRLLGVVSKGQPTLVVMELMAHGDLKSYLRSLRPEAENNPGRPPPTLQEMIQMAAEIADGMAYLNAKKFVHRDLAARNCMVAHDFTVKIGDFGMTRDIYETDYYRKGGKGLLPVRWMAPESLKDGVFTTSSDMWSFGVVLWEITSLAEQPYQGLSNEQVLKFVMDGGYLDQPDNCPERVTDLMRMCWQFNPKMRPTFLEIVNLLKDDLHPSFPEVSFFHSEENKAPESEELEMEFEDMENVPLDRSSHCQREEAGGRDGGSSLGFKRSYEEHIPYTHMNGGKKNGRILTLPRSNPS
# Chain of Insulin-like growth factor 1 receptor (Homo sapiens) (P08069 31-736 limits assumed): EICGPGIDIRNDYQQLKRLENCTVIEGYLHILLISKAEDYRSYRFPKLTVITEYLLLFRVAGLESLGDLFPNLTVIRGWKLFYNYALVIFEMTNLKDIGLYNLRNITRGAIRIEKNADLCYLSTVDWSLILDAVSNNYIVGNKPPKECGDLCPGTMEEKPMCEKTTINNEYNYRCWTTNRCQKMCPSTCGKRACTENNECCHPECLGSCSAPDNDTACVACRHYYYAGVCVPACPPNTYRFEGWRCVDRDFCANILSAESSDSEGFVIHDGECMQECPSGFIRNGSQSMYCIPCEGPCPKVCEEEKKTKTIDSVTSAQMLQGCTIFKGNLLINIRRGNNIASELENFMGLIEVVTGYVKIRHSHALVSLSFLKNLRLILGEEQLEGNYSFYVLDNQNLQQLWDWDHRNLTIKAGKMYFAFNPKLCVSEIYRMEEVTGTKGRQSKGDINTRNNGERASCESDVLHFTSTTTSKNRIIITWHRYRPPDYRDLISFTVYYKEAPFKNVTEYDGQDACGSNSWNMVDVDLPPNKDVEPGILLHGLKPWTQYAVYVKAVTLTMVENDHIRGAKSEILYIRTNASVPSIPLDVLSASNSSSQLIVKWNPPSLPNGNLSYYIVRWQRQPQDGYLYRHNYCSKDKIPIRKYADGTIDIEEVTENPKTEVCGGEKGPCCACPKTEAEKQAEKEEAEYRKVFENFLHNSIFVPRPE
# Chain of Insulin-like growth factor 1 receptor (Homo sapiens) (P08069 741-1367 limits assumed): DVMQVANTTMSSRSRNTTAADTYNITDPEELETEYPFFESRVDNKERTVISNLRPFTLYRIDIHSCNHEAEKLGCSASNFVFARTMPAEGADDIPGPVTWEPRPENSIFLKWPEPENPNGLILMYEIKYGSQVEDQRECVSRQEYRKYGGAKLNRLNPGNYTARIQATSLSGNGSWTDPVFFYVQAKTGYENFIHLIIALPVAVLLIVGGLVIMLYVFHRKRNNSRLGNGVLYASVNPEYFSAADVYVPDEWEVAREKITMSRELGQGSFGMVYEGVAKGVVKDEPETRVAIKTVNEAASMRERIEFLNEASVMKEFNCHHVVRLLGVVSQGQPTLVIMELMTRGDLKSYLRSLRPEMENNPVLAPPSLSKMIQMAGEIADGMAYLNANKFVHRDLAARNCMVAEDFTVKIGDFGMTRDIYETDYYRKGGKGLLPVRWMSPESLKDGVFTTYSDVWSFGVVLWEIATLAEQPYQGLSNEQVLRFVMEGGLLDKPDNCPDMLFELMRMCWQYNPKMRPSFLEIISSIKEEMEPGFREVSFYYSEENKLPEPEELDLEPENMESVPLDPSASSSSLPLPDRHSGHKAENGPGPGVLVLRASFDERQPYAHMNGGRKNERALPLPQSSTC
structure (smiles),measurement,setting,value
CCCC(=O)Oc1ccc2[nH]c(C(=O)c3cc4ccccc4[nH]3)cc2c1,residual activity,[1],63%
same,residual activity,[2],59%
same,residual activity,[3],79%
same,residual activity,[4],93%
same,residual activity,[5],93%
same,residual activity,[6],90%
same,residual activity,[7],104%
same,residual activity,[8],100%
same,residual activity,[9],93%
same,residual activity,[10],107%

# Reference: ChEMBL document CHEMBL2218924, “A broad activity screen in support of a chemogenomic map for kinase signalling research and drug discovery” (Biochem J, 2013)
